The structures appear in SMILES notation. Inconclusive results are not listed. A number with no mark means an inactive call. Calls of active or inactive are those of the source. Unless noted, the call rests on the fitted dose curve; in most records, active means well fitted curve in the direction sought with a large enough effect in the repeat runs; inconclusive means weak or mixed curves; inactive means no such curve, though single readings can be large; an effect the other way counts as inactive or inconclusive.

Test [1] in a line: qHTS assay to identify small molecule antagonists of the thyroid receptor (TR) signaling pathway (AID 743065). Further: nearly all actives have a fitted effect of over 55% in size. Further: potency means the concentration at half of the fitted maximal effect. The gist of the method: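 GH3.TRE-Luc rat pituitary cells carrying two TR response elements driving luciferase were plated for 4 h, given compound plus 1 nM T3 (final), and incubated 23.5 h at 37 C. ONE-Glo luminescence measured reporter inhibition; CellTiter-Fluor fluorescence tracked cytotoxicity.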

In test [2] the test system is thyroid hormone receptor (rat, GH3 cells). Put plainly: qHTS assay to identify small molecule agonists of the thyroid receptor (TR) signaling pathway (AID 743066; calls by dose curve).
Test [3] deals with Estrogen receptor (Homo sapiens) (UniProt P03372). The test can be described thus: qHTS assay to identify small molecule antagonists of the estrogen receptor alpha (ER-alpha) signaling pathway (AID 743069; active means well fitted curve in the direction sought with a large enough effect in the signal ratio in the repeat runs, not every such curve was filed as active; the % refers to the signal ratio). The gist of the method: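 A 17beta-estradiol challenge was applied right after compound transfer to ER-alpha-UAS-bla HEK293 cells previously kept in charcoal-stripped serum. Plates stood 18 hr at 37C and 5% CO2; fluorescence was read following 2 hr FRET substrate loading at room temperature.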
Chain of Estrogen receptor (Homo sapiens) (P03372 whole entry, looked up): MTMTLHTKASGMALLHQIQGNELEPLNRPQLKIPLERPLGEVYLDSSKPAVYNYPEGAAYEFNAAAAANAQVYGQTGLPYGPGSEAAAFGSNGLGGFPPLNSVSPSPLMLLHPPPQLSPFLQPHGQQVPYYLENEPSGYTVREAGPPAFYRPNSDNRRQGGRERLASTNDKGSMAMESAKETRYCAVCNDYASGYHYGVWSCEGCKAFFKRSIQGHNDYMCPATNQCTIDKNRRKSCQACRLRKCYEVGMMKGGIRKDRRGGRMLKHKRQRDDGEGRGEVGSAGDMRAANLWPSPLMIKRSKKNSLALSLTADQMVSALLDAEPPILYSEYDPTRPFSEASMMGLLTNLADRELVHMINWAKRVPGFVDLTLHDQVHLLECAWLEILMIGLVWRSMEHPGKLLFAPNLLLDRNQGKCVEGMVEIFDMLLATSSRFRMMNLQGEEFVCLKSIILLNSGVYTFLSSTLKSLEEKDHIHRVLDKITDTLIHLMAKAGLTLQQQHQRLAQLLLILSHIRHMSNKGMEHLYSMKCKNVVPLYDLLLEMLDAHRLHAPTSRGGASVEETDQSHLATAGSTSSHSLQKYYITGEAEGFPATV

A short description of test [4]: qHTS assay to identify small molecule antagonists of the estrogen receptor alpha (ER-alpha) signaling pathway - cell viability counter screen (AID 743074; calls by dose curve;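 further: HEK293 cells carrying ER-alpha-UAS-bla reporter stimulated with 17beta-estradiol; nearly all actives have a fitted effect of over 45% in size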).
Test [5] has as its target Estrogen receptor (Homo sapiens) (UniProt P03372). The test can be described thus: qHTS assay to identify small molecule agonists of the estrogen receptor alpha (ER-alpha) signaling pathway (AID 743075; calls by dose curve;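 further: HEK293 GripTite cells with ER-alpha and UAS-driven beta-lactamase reporter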).
For test [6] the target is unchanged. Put plainly: qHTS assay to identify small molecule agonists of the estrogen receptor alpha (ER-alpha) signaling pathway using the BG1 cell line (AID 743079). Further: nearly all actives have a fitted effect of over 20% in size. The conditions noted are these: BG1Luc4E2 cells, ERE-luciferase agonist, 22 h.
A short description of test [7]: qHTS assay to identify small molecule antagonists of the estrogen receptor alpha (ER-alpha) signaling pathway using the BG1 cell line (AID 743080; calls by dose curve;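 further: BG1 cells stimulated with 17beta-estradiol alongside compound; nearly all actives have a fitted effect of over 25% in size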). Put shortly:
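After 5 days in phenol-red-free 10% charcoal-stripped FBS medium, BG1-Luc-4E2 cells were seeded, left 24 h at 37 C, co-treated with compounds and 17beta-estradiol for 21.5 h, then assayed for viability and luciferase.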

The nature of test [8]: qHTS assay to identify small molecule antagonists of the estrogen receptor alpha (ER-alpha) signaling pathway using the BG1 cell line - cell viability counter screen (AID 743081).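 Further: compound given together with 17beta-estradiol as the ER stimulus; nearly all actives have a fitted effect of over 45% in size.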
Test [9] concerns the target Aromatase (Homo sapiens) (UniProt P11511). Put plainly: qHTS assay to identify aromatase inhibitors (AID 743083). Further: nearly all actives have a fitted effect of over 55% in size.
A short description of test [10]: qHTS assay to identify aromatase inhibitors - cell viability counter screen (AID 743084).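 Further: cells stimulated with testosterone during compound exposure; nearly all actives have a fitted effect of over 55% in size.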
On the % scale 0 is the no-effect control and ±100 the full control effect.

Chain of Aromatase (Homo sapiens) (P11511 whole entry, looked up): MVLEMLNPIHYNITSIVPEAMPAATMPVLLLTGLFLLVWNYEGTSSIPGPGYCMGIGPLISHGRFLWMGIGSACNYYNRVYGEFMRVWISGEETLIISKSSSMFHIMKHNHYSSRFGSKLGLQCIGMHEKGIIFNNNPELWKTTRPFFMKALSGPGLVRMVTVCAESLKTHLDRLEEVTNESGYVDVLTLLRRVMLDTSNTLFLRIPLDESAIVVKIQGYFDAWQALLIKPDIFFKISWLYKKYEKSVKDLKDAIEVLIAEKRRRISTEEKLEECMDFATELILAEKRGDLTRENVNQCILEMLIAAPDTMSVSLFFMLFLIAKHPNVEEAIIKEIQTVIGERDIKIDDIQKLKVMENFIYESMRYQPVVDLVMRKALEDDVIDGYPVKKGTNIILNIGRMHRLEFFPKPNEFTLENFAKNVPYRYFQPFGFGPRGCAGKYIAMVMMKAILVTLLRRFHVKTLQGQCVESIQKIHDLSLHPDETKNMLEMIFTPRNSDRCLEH

With `O=NN1CCN(N=O)CC1`, the Potency entry in test [1], in test [2], in [3], in [5], in test [7] and in test [8] was “inactive” throughout. Also, the Potency result in test [9] and in test [10] was “inactive” in each case. Besides, the call in test [4] was inactive. In addition, the activation in test [6] (at 70.3 µM (top of the series)) is 9.64%.

Take `ClC(Br)Br`: the Potency entry in test [1], in [2], in test [3], in test [5], in test [7] and in test [8] was “inactive” each time. The Potency entry in [9] and in test [10] was “inactive” each time. The result in [4] was inactive. In test [6] (at 70.3 µM (top of the series)), the activation was 1.01%.

For the compound `CCC(=O)c1ccccc1`, the Potency entry in test [1], in test [2], in test [3], in test [5], in test [7] and in test [8] was “inactive” each time. Besides, the Potency entry in test [9] and in [10] was “inactive” in each case. In addition, the compound was classed as inactive in test [4]. Moreover, the activation in [6] (at 70.3 µM (top of the series)) is -1.07%.

Regarding `CC1CN1P(=O)(N1CC1C)N1CC1C` (configuration not stated), the Potency entry in [1], in test [2], in test [3], in [5], in test [7] and in test [8] was “inactive” each time. Besides, the Potency result in [9] and in test [10] was “inactive” each time. The result in test [4] was inactive. Further, the activation in test [6] (at 70.3 µM (top of the series)) is -10.3%.

With `O=[N+]([O-])c1cc(Cl)c(Cl)c(Cl)c1`, the Potency result in test [1], in [2], in [3], in test [5], in test [7] and in [8] was “inactive” each time. For the same compound, in test [9], the Potency entry was “inactive”. For the same compound, the compound was classed as inactive in [4]. In addition, the activation in test [6] (at 70.3 µM (top of the series)) is 9.06%.

`C[N+](C)=CCl`: the Potency result in [1], in [2], in test [3], in [5], in test [7] and in test [8] was “inactive” in each case. Moreover, the Potency entry in test [9] and in test [10] was “inactive” in each case. Besides, the result in test [4] was inactive. Besides, the activation in test [6] (at 70.3 µM (top of the series)) is 20.5%.

On to `O=[N+]([O-])c1ccc(CBr)cc1`, for which the Potency result in [1], in test [2], in test [3], in test [5], in test [7] and in test [8] was “inactive” throughout. Further, the Potency entry in test [9] and in test [10] was “inactive” throughout. For the same compound, the compound was called inactive in test [4]. Also, in test [6] (at 95 µM (top of the series)), the activation is 2.58%.

On to `CS(=O)(=O)c1cc(C(F)(F)F)ccc1C(=O)c1cnoc1C1CC1`, for which the Potency entry in test [1], in [2], in test [3], in test [5], in test [7] and in test [8] was “inactive” throughout. The Potency result in test [9] and in [10] was “inactive” throughout. In addition, in test [4], the result was inactive. The activation in test [6] (at 70.3 µM (top of the series)) is 0.699%.

Turning to `CCC(Cl)[N+](=O)[O-]` (configuration not stated), the Potency entry in test [1], in test [2], in test [3], in [5], in test [7] and in test [8] was “inactive” in each case. For the same compound, the Potency entry in [9] and in test [10] was “inactive” throughout. In test [4], the compound was called inactive. Also, the activation in test [6] (at 95 µM (top of the series)) was -4.86%.

On to `O=P(O)(Oc1ccccc1)Oc1ccccc1`, for which the Potency result in test [1], in test [2], in test [3], in test [5], in [7] and in test [8] was “inactive” throughout. In addition, the Potency entry in [9] and in test [10] was “inactive” in each case. For the same compound, the result in test [4] was inactive. For the same compound, the activation in [6] (at 70.3 µM (top of the series)) is 1.22%.

With `CC(C)CP(=S)(S)CC(C)C`, the Potency result in test [1], in [2], in test [3], in [5], in test [7] and in test [8] was “inactive” throughout. Besides, the Potency entry in test [9] and in test [10] was “inactive” each time. Besides, the result in test [4] was inactive. Besides, in test [6] (at 70.3 µM (top of the series)), the activation was -12.9%.

With `ClC(Cl)(Cl)C(Cl)(Cl)Cl`, the Potency entry in test [1], in test [2], in test [3], in test [5], in [7] and in test [8] was “inactive” in each case. In addition, the Potency result in test [9] and in [10] was “inactive” in each case. Moreover, the outcome in test [4] was inactive. Besides, the activation in test [6] (at 95 µM (top of the series)) was -4.65%.

As to `C#CCN1C(=O)COc2cc(F)c(N3C(=O)C4=C(CCCC4)C3=O)cc21`, the Potency result in test [1], in test [2], in test [3], in test [5], in test [7] and in test [8] was “inactive” throughout. Further, the Potency result in [9] and in test [10] was “inactive” throughout. Also, in test [4], the call was inactive. Further, the activation in [6] (at 70.3 µM (top of the series)) was -23.7%.

As to `COP(N)(=S)Oc1ccccc1C(=O)OC(C)C` (configuration not stated), the Potency entry in test [1], in [2], in test [3], in test [5], in [7] and in test [8] was “inactive” throughout. Besides, the Potency entry in test [9] and in [10] was “inactive” in each case. For the same compound, the result in [4] was inactive.

For `CC(=O)Nc1cc([As](=O)(O)O)ccc1O`, the Potency entry in test [1], in test [2], in test [3], in test [5], in [8] and in test [9] was “inactive” each time. For the same compound, the Potency result in test [10] was “inactive”. Moreover, the activation in test [6] (at 70.3 µM (top of the series)) is 10%.

`c1cc[c]([Hg][c]2ccccc2)cc1`: the Potency in test [1] was 3.06 µM (active). The Potency entry in test [2], in test [3], in test [5], in [8], in test [9] and in [10] was “inactive” throughout. In [4], the result was inactive.

Consider `Cc1nc(N)nc(N)n1`, for which the Potency result in test [1], in test [2], in [3], in [5], in [7] and in [8] was “inactive” each time. Besides, the Potency entry in [9] and in [10] was “inactive” each time. In addition, the compound was called inactive in test [4]. In addition, the activation in [6] (at 95 µM (top of the series)) was 2.81%.

Turning to `CC1(C)C(=O)NC(=O)NC1=O`, the Potency result in test [1], in test [2], in test [3], in [5], in test [7] and in test [8] was “inactive” throughout. Besides, the Potency result in test [9] and in [10] was “inactive” each time. Also, the activation in test [6] (at 70.3 µM (top of the series)) was -7.44%.

Turning to `COP(=S)(OC)Oc1ccc(S(N)(=O)=O)cc1`, the Potency result in test [1], in test [2], in test [3], in test [5], in test [7] and in test [8] was “inactive” each time. Further, the Potency entry in test [9] and in [10] was “inactive” throughout. Further, the activation in [6] (at 70.3 µM (top of the series)) was 10.7%.

Consider `O=S(=O)(O)C(F)(F)C(F)(F)C(F)(F)C(F)(F)C(F)(F)C(F)(F)F`, for which the Potency result in [1], in test [2], in test [3], in test [5], in test [7] and in test [8] was “inactive” throughout. Besides, in test [9], the Potency result was “inactive”. In test [6] (at 70.3 µM (top of the series)), the activation is -0.729%.

With `O=C1c2ccccc2C(=O)c2ccccc21`, the Potency entry in test [1], in [2], in test [3], in test [5], in test [9] and in test [10] was “inactive” throughout. The call in test [4] was inactive.

Regarding `[Cl][Sn]([Cl])([Cl])[Cl]`, the Potency result in test [1], in test [2], in test [3], in [5], in test [7] and in [8] was “inactive” throughout. Besides, the Potency entry in [9] and in test [10] was “inactive” each time. Further, the compound was classed as inactive in [4]. Further, the activation in test [6] (at 95 µM (top of the series)) is -3.53%.

With `CNNC`, the Potency entry in test [1], in test [2], in [3], in test [5], in test [7] and in test [8] was “inactive” throughout. The Potency entry in test [9] and in test [10] was “inactive” each time. For the same compound, the compound was called inactive in test [4]. The activation in test [6] (at 95 µM (top of the series)) is -3.86%.

The values above are taken from PubChem BioAssay (Tox21).
